# Measured values taken from PubChem BioAssay (NCATS).
# Several values for one entry are separate records, joined by “and”; a condition that tells them apart may be missing. Equal entries are not always repeated. Records with an inconclusive call do not appear. Activity calls are given as the source filed them. Calls follow the shape of the dose curve; as a rule, active = well fitted activation curve with a large enough effect; inconclusive = small, poorly fitted or top-dose-only effect; inactive = no such curve, though single readings can be large or run the other way. Numbered stars: 1 amine (or outer) side, 2 acyl side, 3 side chain; on linkers, the order of the positions; unused ones are H or OH. Square brackets hold non-standard residues; d marks the D form. Peptide text beside a SMILES is read from it. * marks the point of attachment. ξ: configuration not given here. X9 = CCC(C)(N*)C(=O)C1CC[C@@H](C(=O)N[C@@H](Cc2ccccc2)C(=O)NCC(=O)O)N1; X8 = O=C([C@@H]1CC(O)CN1[*:1])[*:2]; aIle = CC[C@@H](C)[C@H](N)C(=O)O; Thr(3ξ) = CC(O)[C@H](N)C(=O)O; ξIva = CCC(C)(N)C(=O)O; Aib = CC(C)(N)C(=O)O
# Target: Cellular tumor antigen p53 (Homo sapiens) (UniProt P04637)
# Test: Primary qHTS for small molecule compounds that upregulate eGFP-tagged delta133p53alpha (in N-terminal) cells. (AID 2060322); also: nearly all actives have a fitted effect of over 75% in size;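 as to activation: cells pre-induced with doxycycline then dosed without doxycycline; series mostly up to about 56 µM; 0% = DMSO vehicle and 100% = reference activator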
# Settings: NCI-H358 eGFP-delta133p53alpha fluorescence, 24 h; activation: stronger effect = higher value
# Procedure, shortened: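 NCI-H358 cells pre-induced 24 h with 10 ng/ml doxycycline for eGFP-delta133p53alpha, plated dox-free and exposed 24 h at 37C to titrated compounds. Fixed, Hoechst-stained; gated GFP peak intensity by laser scanning cytometry, normalized to DMSO (0%) and 57.5 uM 5-azacytidine (100%).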
# Potency is read from the fitted curve at half-maximal effect.
# Chain of Cellular tumor antigen p53 (Homo sapiens) (P04637 whole entry, looked up): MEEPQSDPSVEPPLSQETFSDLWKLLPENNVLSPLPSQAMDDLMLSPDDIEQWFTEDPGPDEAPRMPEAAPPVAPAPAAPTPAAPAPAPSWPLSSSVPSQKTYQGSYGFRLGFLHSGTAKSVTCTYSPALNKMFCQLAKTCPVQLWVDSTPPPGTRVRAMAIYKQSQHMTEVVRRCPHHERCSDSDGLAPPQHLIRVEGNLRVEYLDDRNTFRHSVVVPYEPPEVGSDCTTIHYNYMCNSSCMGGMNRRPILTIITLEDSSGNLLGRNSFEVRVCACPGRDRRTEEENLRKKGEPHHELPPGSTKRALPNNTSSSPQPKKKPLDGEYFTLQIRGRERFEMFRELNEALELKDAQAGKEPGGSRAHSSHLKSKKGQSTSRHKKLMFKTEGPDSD
SMILES,activation,Potency
COc1ccc(C2(CNC(=O)[C@](C)(Cc3c[nH]c4ccccc34)NC(=O)Nc3ccc([N+](=O)[O-])cc3)CCCCC2)nc1,12.9% (inactive),–
Cc1cc(C)c(NC(=O)N(Cc2ccc3c(c2)Cc2ccccc2-3)C2CCCCCC2)c(C)c1,15.3% (inactive),–
COc1cc(CO)ccc1O[C@@H]1O[C@H](CO)[C@@H](O)[C@H](O)[C@H]1O,-7.14% (inactive),–
COc1ccc([C@H]2Cc3cccc(O)c3C(=O)O2)cc1OC,6.87% (inactive),–
CC(=O)OC1C[C@]2(C)C(O)CC(C)=C[C@H](OC(=O)c3ccc(O)cc3)C2[C@]1(O)C(C)C (stereo partly drawn),-20.6% (inactive),–
C=C1C(O)C[C@@H]2C(C(=O)O)=CO[C@@H](O[C@@H]3O[C@H](CO)[C@@H](O)[C@H](O)[C@H]3OC(=O)c3ccc(O)cc3)[C@H]12 (stereo partly drawn),9.82% (inactive),–
CC[C@@H](C)[C@H](NC(=O)C(C)(C)NC(=O)[C@H](CCC(N)=O)NC(=O)C(C)(CC)NC(=O)[C@H](Cc1c[nH]c2ccccc12)NC(C)=O)C(=O)N[C@H](C(=O)NC(C)(C)C(=O)N[C@@H](CC(C)C)C(=O)NC(C)(C)C(=O)N1CCC[C@H]1C(=O)N[C@@H](CCC(N)=O)C(=O)NC(C)(C)C(=O)N1CC(O)C[C@H]1C(=O)NC(C)(CC)C(=O)C1CC[C@@H](C(=O)N[C@@H](Cc2ccccc2)C(=O)NCC(=O)O)N1)C(C)O (stereo partly drawn) (Ac-W[ξIva]Q[Aib][aIle][Thr(3ξ)][Aib]L[Aib]PQ[Aib][X8]-X9),3.57% (inactive),–
COC(=O)[C@@H](NC(=O)[C@H](CC(C)C)NC(=O)N(Cc1ccccc1)C[C@@H](O)[C@H](Cc1ccccc1)NC(=O)OC(C)(C)C)C(C)C,19.7% (inactive),–
CC(=O)C1=CCC2C3CC=C4CC(O)CC(O)C4(C)C3C(O)CC12C (stereo not drawn),6.11% (inactive),–
C=C(C)C1Cc2cc(C(=O)OC3OC(CO)C(O)C(O)C3O)ccc2O1 (stereo not drawn),9.92% (inactive),–
CC1=C(C(=O)O)/C(=C\CO[C@@H]2O[C@H](CO)[C@@H](O)[C@H](O)[C@H]2O)C(OC(=O)/C=C/c2ccc(O)cc2)C1 (stereo partly drawn),-3.82% (inactive),–
CC(=O)OC1C(O)/C(C)=C\C2C(OC(=O)c3ccccc3)C(C)CC2(OC(C)=O)C(OC(C)=O)C(C)/C=C/C(C)(C)C1OC(C)=O (stereo not drawn),-20.5% (inactive),–
COC(=O)C1=CO[C@@H](O[C@@H]2O[C@H](CO)[C@@H](O)[C@H](O)[C@H]2O)[C@H]2[C@@H]1C=C[C@]21C=C([C@H](C)OC(=O)/C=C/c2ccc(O)cc2)C(=O)O1,–,2.51 µM (active)
OC[C@H]1O[C@@H](OC[C@H]2O[C@@H](OC/C=C/c3ccccc3)[C@H](O)[C@@H](O)[C@@H]2O)[C@@H](O)[C@@H]1O,20.5% (inactive),–
C/C1=C\CCC(C)CCO[C@@H]2O[C@H](CO[C@@H]3OC[C@H](O)[C@H](O)[C@H]3OC1=O)[C@@H](O)[C@H](O)[C@H]2O (stereo partly drawn),-24.1% (inactive),–
C=C1CC[C@@H]2[C@](C)(CC[C@H](O)[C@@]2(C)CCC=C(C)C)[C@@H]1Cc1c[nH]c2ccccc12,-21.4% (inactive),–
CC(C)=CCCC1(C)/C=C/C(OC(=O)C=C(C)C)C(C)(O)/C=C/C(=O)/C(CO)=C\C1 (stereo not drawn),–,10.4 µM (active)
O=C(O[C@@H]1O[C@H](CO)[C@@H](O)[C@H](O)[C@H]1O)c1c(O)cc(O)cc1/C=C/c1ccccc1,-23.7% (inactive),–
C[C@@H]1N[C@H]2N(C1=O)c1ccccc1[C@@]2(O)C[C@@H]1C(=O)N[C@@H](C)c2nc3ccccc3c(=O)n21,-22.9% (inactive),–
FC(F)(F)c1ccc(Nc2nc3ccc(Oc4ccnc(-c5ncc(C(F)(F)F)[nH]5)c4)cc3[nH]2)cc1,-7.84% (inactive) and 12.4% (inactive),–
CC(=O)O[C@@H]1[C@H](O[C@@H]2OC[C@](O)(CO)[C@H]2O)[C@@H](O[C@@H]2O[C@@H](C)[C@H](O)[C@@H](O)[C@H]2O)[C@H](OC(=O)[C@]23CCC(C)(C)C[C@H]2C2=CCC4[C@@]5(C)C[C@H](O)[C@H](O[C@@H]6O[C@H](C(=O)O)[C@@H](O)[C@H](O)[C@H]6O)[C@@](C)(C(=O)O)C5CC[C@@]4(C)[C@]2(C)CC3)O[C@@H]1C (stereo partly drawn),18.3% (inactive),–
CC1=C2CC(=O)C(C)CC/C=C(\C)CC2OC1=O (stereo not drawn),8.93% (inactive),–
CC1(CCOC2OC(CO)C(O)C(O)C2O)CCC23OC2(C1)C(O)CC1C(C)(C(=O)O)CCCC13C (stereo not drawn),-13.7% (inactive),–
